The list is not random: actives were taken first. Their share in the collection is about 3.1%.
VDR inhibitor: vitamin D3 receptor (human) inhibition | Potency, µM, most hits filed as inhibitors | AID 504847 | actives 0.93% (n = 400,000) | P11473 | VDR-SRC2-3 peptide fluorescence polarization, 2 h
Target sequence (P11473 whole entry, looked up): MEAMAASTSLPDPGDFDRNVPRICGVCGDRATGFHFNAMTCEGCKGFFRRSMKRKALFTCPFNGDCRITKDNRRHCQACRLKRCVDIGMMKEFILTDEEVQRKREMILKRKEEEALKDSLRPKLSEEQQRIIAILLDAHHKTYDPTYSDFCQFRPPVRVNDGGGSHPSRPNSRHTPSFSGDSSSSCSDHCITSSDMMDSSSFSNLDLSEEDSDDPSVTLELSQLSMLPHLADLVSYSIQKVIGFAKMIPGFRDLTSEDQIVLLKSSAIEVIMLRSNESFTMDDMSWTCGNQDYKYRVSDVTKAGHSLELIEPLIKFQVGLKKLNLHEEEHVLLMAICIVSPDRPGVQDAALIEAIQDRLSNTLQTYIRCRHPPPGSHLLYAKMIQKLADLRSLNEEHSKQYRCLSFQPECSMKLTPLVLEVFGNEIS
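Two reagent solutions held at 4 deg C in the dark were dispensed, compounds pinned at 23 nl, and the mixture incubated 2 h at room temperature. Read-out: fluorescence polarization of VDR–SRC2-3 peptide binding.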
PLK1 PBD block: inhibitors of human PLK1 polo-box domain binding; P53350; Plk1 PBD binding of FITC phosphopeptide, fluorescence polarization; Potency, µM, hits mostly inhibitors; actives 2.8% (n = 360,000); AID 720504; further: series mostly up to about 57 µM; nearly all actives have a fitted effect of over 65% in size
uPA surface inh: cell surface uPA generation inhibition; AID 540303; Potency, µM (highest dose often 38.3 µM), most hits filed as inhibitors; cell surface uPA generation assay, qHTS; actives 0.31% (n = 330,000); active means well fitted inhibition curve with a large enough effect; inconclusive means small, poorly fitted or top-dose-only effect; inactive means no such curve, though single readings can be large or run the other way; tested in mouse RAW 264.7 cells; further: nearly all actives have a fitted effect of over 55% in size
TSG101-PTAP inh: blocks PTAP/TSG101 interaction to inhibit HIV-1 budding | 340,000 tested, under 10 active | Fluorescence polarization, FITC-PTAP peptide / Tsg101 binding | Potency, µM (doses to about 115 µM), actives largely listed as inhibitors; active means well fitted inhibition curve with a large enough effect in the main read-out, with a control signal flat, not every such curve was filed as active; inconclusive means small, poorly fitted or top-dose-only effect, or effect the other way, or a change in a side signal; inactive means no such curve, though single readings can be large or run the other way
Target sequence (Q99816 whole entry, looked up): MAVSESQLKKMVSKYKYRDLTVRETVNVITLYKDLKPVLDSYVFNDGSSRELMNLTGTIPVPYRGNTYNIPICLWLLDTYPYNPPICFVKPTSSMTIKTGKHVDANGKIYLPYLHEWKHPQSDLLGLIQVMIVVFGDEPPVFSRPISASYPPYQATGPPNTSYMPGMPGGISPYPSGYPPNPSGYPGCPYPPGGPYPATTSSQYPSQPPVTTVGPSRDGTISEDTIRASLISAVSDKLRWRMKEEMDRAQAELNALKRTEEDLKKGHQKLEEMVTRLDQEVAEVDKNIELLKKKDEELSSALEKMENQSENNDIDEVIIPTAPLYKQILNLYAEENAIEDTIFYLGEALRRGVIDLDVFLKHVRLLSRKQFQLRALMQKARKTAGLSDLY
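Tsg101 binding domain (10 uM final) was mixed with compound and a FITC-labeled PTAP peptide (50 nM final) in HEPES pH 7.5 buffer with NaCl, Tween 20, EDTA and TCEP; fluorescence polarization was read after 20 min at r.t.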
TSHR antag: blocks TSH signaling through the human TSH receptor. activity change, negative = inhibition, % at 11.5 µM. P16473. TSHR-expressing cells, TSH-stimulated cAMP HTRF, 2 h; hits give low values. actives 0.2% (n = 330,000);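 active means activity change below a set negative limit, meaning inhibition stronger than a set level, cut at about -70% in these data; inconclusive means activity change between two set negative limits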
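TSHR-expressing cells were treated with compounds, then stimulated with TSH at EC80 (4nM final) for 2 hours at 37 deg C. Cellular cAMP was measured by HTRF competition between lysate cAMP and cAMP-d2 for a cryptate-labelled anti-cAMP antibody.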
TbPYK inh: confirmation of Trypanosoma brucei pyruvate kinase inhibitors. shares compounds with PLK1 PBD block. recombinant TbPYK, Kinase-Glo ATP luminescence. Potency, µM (highest dose often 76.9 µM), usual class: inhibitors. actives 67% (n = 890). AID 720569; further: nearly all actives have a fitted effect of over 70% in size
TbPYK ADP-Glo: inhibits T. brucei pyruvate kinase in orthogonal ADP-Glo assay. shares compounds with PLK1 PBD block. recombinant TbPYK, ADP-Glo luminescence, 60 min. Potency, µM (series often up to 76.9 µM), hits mostly inhibitors. actives 62% (n = 890). AID 720584; further: nearly all actives have a fitted effect of over 75% in size
Of the large screens only hits and unclear results are named; the others gave an inactive call (follow-up assays come after a bar, where shown). Unless noted, the call rests on the fitted dose curve; in most records, active means well fitted curve in the direction sought with a large enough effect; inconclusive means small, poorly fitted or top-dose-only effect, or another doubt; inactive means no such curve, though single readings can be large; an effect the other way counts as inactive or inconclusive.

N#Cc1cc2c(nc1SCc1cccnc1)CCCC2	PLK1 PBD block 27µM | TbPYK inh 4µM | TbPYK ADP-Glo 6.3µM
CCc1ccc(CN(Cc2ccco2)C(=O)c2cc(-c3ccc(Cl)cc3)on2)cc1	none (no result: PLK1 PBD block, uPA surface inh, TSG101-PTAP inh, TSHR antag)
CNc1nc(-c2ccccc2)[n+](-c2ccc(C)cc2)s1	VDR inhibitor inconclusive, PLK1 PBD block 1.5µM | TbPYK inh 1µM | TbPYK ADP-Glo 1.8µM
CCOCCCNC1=C(Cl)C(=O)c2ccccc2C1=O	VDR inhibitor inconclusive, PLK1 PBD block 21µM, uPA surface inh inconclusive | TbPYK inh inconclusive | TbPYK ADP-Glo inconclusive
CC(C)=CCC/C(C)=C/CC/C(C)=C/CC/C(C)=C/CC1=C(C)C(=O)c2ccccc2C1=O	VDR inhibitor inconclusive
COCCn1c(-c2ccc(OC)cc2)nc2ccccc21	none
Cc1ccc(CN(C)C(=O)c2ccccc2Oc2ccccc2)o1	VDR inhibitor inconclusive | TbPYK inh 20µM | TbPYK ADP-Glo 25µM
O=C(CSc1ccc2ccccc2c1)NCCc1ccc(O)c(O)c1	none | TbPYK inh 7.1µM | TbPYK ADP-Glo 16µM
CC1CCN(c2ccc3nnc(CCC(=O)N4CCN(c5ccccc5F)CC4)n3n2)CC1	none
CC1(C(=O)NCCC(F)(F)F)Cc2c(-c3cccc(C(N)=O)c3)ccnc2O1 (centres undefined)	none (no result: VDR inhibitor, uPA surface inh, TSG101-PTAP inh, TSHR antag) | TbPYK inh inactive | TbPYK ADP-Glo inactive
CC(=O)c1cccc(OCc2cc(C(=O)N(C)Cc3ccc(C)o3)no2)c1	VDR inhibitor inconclusive, uPA surface inh inconclusive | TbPYK inh 14µM | TbPYK ADP-Glo 35µM
COc1cccc(CNC(=O)c2ccc(Cn3c(SCc4ccccc4)nc4cccnc43)cc2)c1	none (no result: PLK1 PBD block, uPA surface inh, TSG101-PTAP inh, TSHR antag)
Cc1ccnc(NS(=O)(=O)c2ccc(NC(=O)C3CCCCC3)cc2)n1	none
O=S(=O)(c1ccc(S(=O)(=O)N2CCCC2)cc1)N1CCCCC1	none
CCCNC(=O)N(C)C[C@@H]1Oc2ncc(-c3ccncc3)cc2C(=O)N([C@H](C)CO)C[C@@H]1C	none (no result: VDR inhibitor, uPA surface inh, TSG101-PTAP inh, TSHR antag) | TbPYK inh 22µM | TbPYK ADP-Glo 32µM
COc1ccc(C2=CC(=O)C[C@H](c3ccc(OC)c(OC)c3)C2)cn1	none (no result: TSG101-PTAP inh) | TbPYK inh inactive | TbPYK ADP-Glo inactive
O=C(Cn1nnc2ccccc2c1=O)N[C@@H](Cc1c[nH]c2ccccc12)C(=O)O	none
COc1ccc(/C=C2\SC(c3ccc(C)cc3)=NC2=O)cc1OC	VDR inhibitor inconclusive, TSG101-PTAP inh inconclusive | TbPYK inh 35µM | TbPYK ADP-Glo 10µM
COc1ccc(CN2COc3ccc4c(-c5ccccc5)cc(=O)oc4c3C2)cc1OC	none (no result: PLK1 PBD block, uPA surface inh, TSG101-PTAP inh, TSHR antag)
CN1C(=CC=C2C=C(I)C(=O)C(I)=C2)C(C)(C)c2ccccc21	TSG101-PTAP inh inconclusive | TbPYK inh inconclusive | TbPYK ADP-Glo inactive
CCOC(=O)c1cc2c(=O)n3ccccc3nc2n(Cc2ccco2)c1=NC(=O)c1cccc(OC)c1	none
Cc1ccc2nc(/C(C#N)=C\c3ccc(N4CCOCC4)o3)[nH]c2c1	TSG101-PTAP inh inconclusive
COc1ccc2c(c1)C(=O)[C@@H](OC(=O)N[C@H]1CCCc3ccccc31)[C@H](c1ccc(OC)c(Br)c1)O2	none (no result: PLK1 PBD block, uPA surface inh, TSG101-PTAP inh, TSHR antag)
COc1ccc(/C=C2/SC(c3ccc(C)cc3)=NC2=O)cc1OC	VDR inhibitor 50µM, TSG101-PTAP inh inconclusive | TbPYK inh inconclusive | TbPYK ADP-Glo 16µM
Cc1cc(C2=NNC(=Nc3ccccc3)SC2)c(C)n1C	none | TbPYK inh inconclusive | TbPYK ADP-Glo 14µM
C/C(Cn1nc([N+](=O)[O-])cc1C)=N\NC(=O)COc1c(Cl)cc(Cl)cc1Cl	none | TbPYK inh inactive | TbPYK ADP-Glo inactive
O=C1OC(Nc2ccc3c(c2)OCO3)c2ccccc21 (centres undefined)	none | TbPYK inh 0.5µM | TbPYK ADP-Glo 13µM
CN(C)c1cc(Nc2ccc(O)cc2)c([N+](=O)[O-])c2nonc12	PLK1 PBD block inconclusive
Cc1cccc(NC2=C(NC(=O)c3ccccc3)C(=O)c3ccccc3C2=O)c1	VDR inhibitor inconclusive, PLK1 PBD block inconclusive | TbPYK inh 14µM | TbPYK ADP-Glo 11µM
N#C/C(=C/c1ccc(N2CCCCCC2)o1)c1ccc(Cl)cc1	VDR inhibitor 22µM, TSG101-PTAP inh inconclusive (no result: uPA surface inh) | TbPYK inh inconclusive | TbPYK ADP-Glo 35µM
Cc1ccc(CCNC(=O)C2CCCN(C(=O)c3cc4sccc4n3C)C2)cc1 (centres undefined)	none | TbPYK inh 2.5µM | TbPYK ADP-Glo 10µM
Cc1ccc(-c2nc(N)s[n+]2-c2ccccc2)cc1	PLK1 PBD block 3.8µM | TbPYK inh 2.2µM | TbPYK ADP-Glo 6.3µM
Cc1onc(C(=O)Nc2sc3c(c2C(N)=O)CCCC3)c1[N+](=O)[O-]	VDR inhibitor 79µM, PLK1 PBD block 11µM | TbPYK inh 16µM | TbPYK ADP-Glo 18µM
CCOc1ccc(S(=O)(=O)NCCc2csc(-c3ccc(Cl)cc3)n2)cc1	none (no result: PLK1 PBD block, uPA surface inh, TSG101-PTAP inh, TSHR antag)
CS(=O)(=O)c1sc2nc(-c3cccs3)cc(-c3ccccc3)c2c1N	VDR inhibitor inconclusive, PLK1 PBD block 8.4µM | TbPYK inh inconclusive | TbPYK ADP-Glo 35µM
CCOC(=O)C(=Cc1cc(=O)c(OC)co1)C(=O)OCC	VDR inhibitor 40µM, PLK1 PBD block 24µM, uPA surface inh inconclusive | TbPYK inh 28µM | TbPYK ADP-Glo inconclusive
Cc1cc(C)c(C#N)c(SC2CCCCC2=O)n1 (centres undefined)	none | TbPYK inh 14µM | TbPYK ADP-Glo 18µM
CC(=O)NC1=NC(=O)/C(=C/c2cn(C(C)=O)nc2-c2ccccc2)S1	VDR inhibitor inconclusive, PLK1 PBD block 9.5µM | TbPYK inh inconclusive | TbPYK ADP-Glo inconclusive
Cc1ccc(C(=O)NNC(=O)C(C)Sc2nc(N)cc(N)n2)cc1 (centres undefined)	none
CC1=C(c2ccc(C)c(C)c2)S(=O)(=O)N(Cc2ccc(C(=O)NCc3ccc(C)cc3)cc2)C1=O	none (no result: PLK1 PBD block, uPA surface inh, TSG101-PTAP inh, TSHR antag)
Cc1c(CBr)[n+](=O)c2c(n1[O-])C(Br)CCC2Br (centres undefined)	VDR inhibitor 35µM, PLK1 PBD block 27µM | TbPYK inh 1.1µM | TbPYK ADP-Glo 3.5µM
Cc1ccc(CSc2nc3c(c(=O)[nH]c(=O)n3C)n2CCC(C)C)cc1	none
Cc1cc(NC(=O)CSc2nc3ccccc3c(=O)n2Cc2ccc(F)cc2)no1	none
NCCCC[C@H](N)C(=O)N[C@@H](CCCN=C(N)N)C(=O)N1CCC[C@H]1C(=O)N1CCC[C@H]1C(=O)NCC(=O)N[C@@H](Cc1ccccc1)C(=O)N[C@@H](CO)C(=O)N1CCC[C@H]1C(=O)N[C@@H](Cc1ccccc1)C(=O)O	none (no result: PLK1 PBD block, uPA surface inh, TSG101-PTAP inh, TSHR antag)
COc1cccc(CNC(=O)c2ccc3c(c2)nc2n3CCOC2)c1	none (no result: PLK1 PBD block, uPA surface inh, TSG101-PTAP inh, TSHR antag)

Compound activity as filed in PubChem BioAssay.
